# From PubChem BioAssay (NCATS)
# Inconclusive results are not listed. The source made the active and inactive calls. Unless noted, the call rests on the fitted dose curve; in most records, active means well fitted curve in the direction sought with a large enough effect in the repeat runs; inconclusive means weak or mixed curves; inactive means no such curve, though single readings can be large; an effect the other way counts as inactive or inconclusive.
# Experiments:
# [1] = target: Cytochrome P450 2C9 (Homo sapiens) (UniProt P11712); assay: Cytochrome P450 family 2 subfamily C member 9 (CYP2C9) small molecule antagonists: luciferase biochemical (cell-free) qHTS assay (AID 1645842); further: nearly all actives have a fitted effect of over 55% in size; further: potency means the concentration at half of the fitted maximal effect
# Chain of Cytochrome P450 2C9 (Homo sapiens) (P11712 whole entry, looked up): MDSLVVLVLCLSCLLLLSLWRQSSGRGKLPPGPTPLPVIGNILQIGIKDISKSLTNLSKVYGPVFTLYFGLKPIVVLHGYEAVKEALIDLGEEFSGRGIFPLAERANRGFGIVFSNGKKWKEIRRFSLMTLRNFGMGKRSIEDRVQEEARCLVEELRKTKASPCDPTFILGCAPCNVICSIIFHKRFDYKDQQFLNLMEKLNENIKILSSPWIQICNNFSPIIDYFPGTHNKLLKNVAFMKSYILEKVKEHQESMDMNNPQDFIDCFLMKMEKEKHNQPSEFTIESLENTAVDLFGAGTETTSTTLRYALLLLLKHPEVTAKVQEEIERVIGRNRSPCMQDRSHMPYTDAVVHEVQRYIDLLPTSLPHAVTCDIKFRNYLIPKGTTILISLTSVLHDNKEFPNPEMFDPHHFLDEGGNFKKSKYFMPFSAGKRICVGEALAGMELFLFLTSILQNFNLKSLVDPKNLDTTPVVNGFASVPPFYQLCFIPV
# Method in brief: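 P450-Glo CYP2C9 system: proluciferin substrate with enzyme in mix containing 0.4% BSA, 10 min at room temperature, then NADPH regeneration solution added and incubated 1 h at 37C. Detection reagent stopped reaction; luminescence read after 20 min as RLU.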
# [2] = target: Rap guanine nucleotide exchange factor 3 (Homo sapiens) (UniProt O95398); assay: Confirmatory qHTS for antagonist of cAMP-regulated guanine nucleotide exchange factor 3 (EPAC1) (AID 1645880; active means well fitted curve in the direction sought with a large enough effect; an effect the other way counts as inactive or inconclusive; further: potency means the concentration at half of the fitted maximal effect; nearly all actives have a fitted effect of over 55% in size)
# Chain of Rap guanine nucleotide exchange factor 3 (Homo sapiens) (O95398 whole entry, looked up): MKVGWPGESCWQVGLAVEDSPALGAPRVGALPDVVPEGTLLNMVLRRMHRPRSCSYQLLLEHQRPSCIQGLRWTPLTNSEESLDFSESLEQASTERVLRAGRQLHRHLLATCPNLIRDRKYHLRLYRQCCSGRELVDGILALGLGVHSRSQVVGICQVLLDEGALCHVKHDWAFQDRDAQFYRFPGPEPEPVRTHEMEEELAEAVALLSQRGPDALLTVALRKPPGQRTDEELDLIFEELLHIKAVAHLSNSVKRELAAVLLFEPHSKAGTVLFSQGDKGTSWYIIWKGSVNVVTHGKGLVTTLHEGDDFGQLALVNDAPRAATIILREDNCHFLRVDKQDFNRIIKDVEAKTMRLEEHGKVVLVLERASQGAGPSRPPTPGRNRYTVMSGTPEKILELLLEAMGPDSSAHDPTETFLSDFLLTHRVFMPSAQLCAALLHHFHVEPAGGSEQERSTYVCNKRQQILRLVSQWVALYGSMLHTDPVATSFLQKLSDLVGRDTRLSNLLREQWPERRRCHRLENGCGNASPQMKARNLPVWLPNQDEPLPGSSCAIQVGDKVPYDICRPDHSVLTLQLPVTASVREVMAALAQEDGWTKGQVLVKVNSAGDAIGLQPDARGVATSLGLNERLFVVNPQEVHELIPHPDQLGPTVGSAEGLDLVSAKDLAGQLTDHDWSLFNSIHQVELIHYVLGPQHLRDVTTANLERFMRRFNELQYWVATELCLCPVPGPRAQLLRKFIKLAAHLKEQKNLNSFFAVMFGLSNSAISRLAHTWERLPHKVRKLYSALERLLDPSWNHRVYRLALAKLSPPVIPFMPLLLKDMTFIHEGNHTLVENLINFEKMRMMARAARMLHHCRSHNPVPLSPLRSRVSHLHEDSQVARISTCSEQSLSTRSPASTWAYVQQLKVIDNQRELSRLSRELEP
# Method in brief: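 Released BODIPY-GDP fluoresces less than Rap1-bound BODIPY-GDP; the signal is followed at 480/540 nm at 5-min intervals over 30 min, after 5 min at room temperature. Reactions contain 100 nM EPAC1, 250 nM RAP1B-BODIPY-GDP and 50 uM GDP; results are normalized to ATA and DMSO.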
# [3] = target: Rap guanine nucleotide exchange factor 3 (Homo sapiens) (UniProt O95398); assay: Confirmatory qHTS for agonist of cAMP-regulated guanine nucleotide exchange factor 3 (EPAC1) (AID 1645881; active means well fitted curve in the direction sought with a large enough effect; an effect the other way counts as inactive or inconclusive;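 further: EPAC1 catalysed release of BODIPY-GDP from Rap1B seen as fluorescence loss; nearly all actives have a fitted effect of over 75% in size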)
# [4] = target: Rap guanine nucleotide exchange factor 4 (Homo sapiens) (UniProt Q8WZA2); assay: Confirmatory qHTS for agonist of cAMP-regulated guanine nucleotide exchange factor 4 (EPAC2) (AID 1645884; active means well fitted curve in the direction sought with a large enough effect; an effect the other way counts as inactive or inconclusive;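 further: nucleotide exchange releases bodipy-GDP from Rap1 and this lowers its fluorescence; nearly all actives have a fitted effect of over 65% in size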)
# Chain of Rap guanine nucleotide exchange factor 4 (Homo sapiens) (Q8WZA2 whole entry, looked up): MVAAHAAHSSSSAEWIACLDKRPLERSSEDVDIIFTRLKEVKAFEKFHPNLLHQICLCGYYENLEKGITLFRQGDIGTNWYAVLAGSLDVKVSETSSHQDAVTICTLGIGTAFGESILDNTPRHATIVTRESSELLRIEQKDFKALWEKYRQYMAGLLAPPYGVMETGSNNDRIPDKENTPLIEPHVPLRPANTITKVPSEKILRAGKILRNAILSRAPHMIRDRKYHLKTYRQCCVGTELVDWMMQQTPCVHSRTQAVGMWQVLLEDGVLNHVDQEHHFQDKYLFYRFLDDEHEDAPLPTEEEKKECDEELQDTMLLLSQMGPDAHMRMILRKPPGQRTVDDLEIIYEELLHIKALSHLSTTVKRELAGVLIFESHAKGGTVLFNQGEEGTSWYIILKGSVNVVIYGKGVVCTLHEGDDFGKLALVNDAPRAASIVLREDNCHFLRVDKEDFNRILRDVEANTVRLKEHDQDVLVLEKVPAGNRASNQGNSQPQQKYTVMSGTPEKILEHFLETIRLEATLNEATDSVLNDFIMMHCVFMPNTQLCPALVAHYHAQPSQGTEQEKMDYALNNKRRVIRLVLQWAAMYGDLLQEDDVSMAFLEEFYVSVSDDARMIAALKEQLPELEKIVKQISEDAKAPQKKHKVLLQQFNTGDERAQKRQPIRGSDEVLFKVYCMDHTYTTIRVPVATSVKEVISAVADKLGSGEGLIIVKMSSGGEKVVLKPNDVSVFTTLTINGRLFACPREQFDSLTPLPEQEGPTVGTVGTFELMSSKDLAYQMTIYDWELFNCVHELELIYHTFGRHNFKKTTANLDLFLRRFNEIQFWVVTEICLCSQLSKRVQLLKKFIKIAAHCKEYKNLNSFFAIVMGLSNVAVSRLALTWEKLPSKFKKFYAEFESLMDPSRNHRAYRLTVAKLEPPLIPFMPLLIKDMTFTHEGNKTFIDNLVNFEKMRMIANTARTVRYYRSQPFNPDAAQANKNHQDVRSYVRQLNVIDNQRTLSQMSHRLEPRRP
# [5] = target: Rap guanine nucleotide exchange factor 4 (Homo sapiens) (UniProt Q8WZA2); assay: Confirmatory qHTS for antagonist of cAMP-regulated guanine nucleotide exchange factor 4 (EPAC2) (AID 1645885; active means well fitted curve in the direction sought with a large enough effect; an effect the other way counts as inactive or inconclusive; further: nearly all actives have a fitted effect of over 25% in size)
# [6] = target: Rap guanine nucleotide exchange factor 3 (Homo sapiens) (UniProt O95398); assay: Counterscreen qHTS for antagonist of cAMP-regulated guanine nucleotide exchange factor 3 (EPAC1) (AID 1645888; active means well fitted curve in the direction sought with a large enough effect; an effect the other way counts as inactive or inconclusive)
# Method in brief: (§1)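 Rap1B–BODIPY-GDP (250 nM) with 50 uM GDP; compounds pin-transferred to 9.74 nM–152 uM final (activator) or from 7.32 nM upwards (inhibitor). Fluorescence Ex/Em 480/540 nm read at 5 and 30 min, then after adding cAMP or buffer, at room temperature.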
# [7] = target: Rap guanine nucleotide exchange factor 3 (Homo sapiens) (UniProt O95398); assay: Counterscreen qHTS for agonist of cAMP-regulated guanine nucleotide exchange factor 3 (EPAC1) (AID 1645889; active means well fitted curve in the direction sought with a large enough effect; an effect the other way counts as inactive or inconclusive; further: nearly all actives have a fitted effect of over 40% in size)
# Method in brief: as §1
# [8] = target: Glutathione peroxidase 1 (Homo sapiens) (UniProt P07203); assay: Primary qHTS Assay for Inhibitors of Recombinant Selenoprotein Glutathione Peroxidase 1 (GPX1) (AID 1845191; active means well fitted curve in the direction sought with a large enough effect; an effect the other way counts as inactive or inconclusive; further: nearly all actives have a fitted effect of over 65% in size)
# Chain of Glutathione peroxidase 1 (Homo sapiens) (P07203 whole entry, looked up): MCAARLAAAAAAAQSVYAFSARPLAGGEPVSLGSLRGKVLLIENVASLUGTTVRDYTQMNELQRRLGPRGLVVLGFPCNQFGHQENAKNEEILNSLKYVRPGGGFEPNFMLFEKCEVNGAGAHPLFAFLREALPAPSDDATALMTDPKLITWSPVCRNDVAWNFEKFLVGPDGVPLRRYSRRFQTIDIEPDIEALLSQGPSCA
# Method in brief: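 GR-coupled readout: NADPH consumption tracked by fluorescence, ex 340/em 450 nm, at t=0 and after 15 min at RT. Final mix 10 nM GPX1, 1 mM GSH, 0.5 mM CHP, 0.5 mM NADPH, 100 nM GR, 0.01% BSA, following 30 min enzyme–compound preincubation.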
# [9] = target: Phospholipid hydroperoxide glutathione peroxidase GPX4 (Homo sapiens) (UniProt P36969); assay: Primary qHTS Assay for Inhibitors of Recombinant Selenoprotein Glutathione Peroxidase 4 (GPX4) (AID 1845192; active means well fitted curve in the direction sought with a large enough effect; an effect the other way counts as inactive or inconclusive; further: series mostly up to about 50 µM; nearly all actives have a fitted effect of over 65% in size)
# Chain of Phospholipid hydroperoxide glutathione peroxidase GPX4 (Homo sapiens) (P36969 whole entry, looked up): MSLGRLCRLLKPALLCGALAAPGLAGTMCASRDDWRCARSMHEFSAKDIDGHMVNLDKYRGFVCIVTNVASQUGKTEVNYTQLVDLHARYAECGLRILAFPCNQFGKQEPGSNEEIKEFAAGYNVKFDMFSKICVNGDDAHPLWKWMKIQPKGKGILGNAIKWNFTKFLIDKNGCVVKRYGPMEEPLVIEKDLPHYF
# Method in brief: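 Steps: GPX4 plus compound, 30 min RT; add GR/GSH/NADPH master mix; start with cumene hydroperoxide; read 340/450 nm fluorescence at 0 and 15 min. Finals were 200 nM GPX4, 1 mM GSH, 0.5 mM CHP, 0.5 mM NADPH, 100 nM GR.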
# [10] = target: N-terminal Xaa-Pro-Lys N-methyltransferase 1 (Homo sapiens) (UniProt Q9BV86); assay: Confirmatory qHTS for Inhibitors of N-terminal methyltransferase 1 (NTMT1): MTaseGlo Assay (AID 1645874; active means well fitted curve in the direction sought with a large enough effect; an effect the other way counts as inactive or inconclusive;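 further: luminescence from SAH made as NTMT1 methylates SPKRIA peptide using SAM; series mostly up to about 100 µM; nearly all actives have a fitted effect of over 65% in size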)
# Chain of N-terminal Xaa-Pro-Lys N-methyltransferase 1 (Homo sapiens) (Q9BV86 whole entry, looked up): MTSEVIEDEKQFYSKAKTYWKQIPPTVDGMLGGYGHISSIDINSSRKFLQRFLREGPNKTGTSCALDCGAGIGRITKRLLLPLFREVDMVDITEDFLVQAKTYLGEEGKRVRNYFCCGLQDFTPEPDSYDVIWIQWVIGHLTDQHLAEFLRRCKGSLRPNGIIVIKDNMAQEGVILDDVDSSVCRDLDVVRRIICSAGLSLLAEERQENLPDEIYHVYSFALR
# Method in brief: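 MTase-Glo luminescence measured SAH formed by 125 nM NTMT1 from 100 uM SAM and 1 uM SPKRIA peptide over 30 min at room temperature, following 15 min compound preincubation. Percent inhibition against no-enzyme and DMSO controls gave 4-parameter Hill fits.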
compound,measurement,setting,value
CCOc1ccc(C(NC(=O)c2cc(OC)c(OC)c(OC)c2)c2cc(Cl)c3cccnc3c2O)cc1 (centres undefined),Potency,[1],30.1 µM (active)
CC(C)(C)c1ccc(-c2nc(SCC(=O)Nc3ccc(Cl)cc3)[nH]c(=O)c2C#N)cc1,Potency,[1],3.01 µM (active)
same,Potency,[2],84.9 µM (active)
same,Potency,[3],inactive
same,Potency,[4],inactive
same,Potency,[5],inactive
same,Potency,[6],inactive
same,Potency,[7],inactive
COc1ccc(OCC(=O)Nc2cc(-c3nc4ccccc4s3)ccc2C)cc1,Potency,[1],0.379 µM (active)
CCOC(=O)c1nnc(NC(=O)C2=C(C)NC(Nc3nc4ccccc4o3)=NC2c2ccccc2Cl)s1 (centres undefined),Potency,[1],16.9 µM (active)
CC1=C(C(=O)Nc2cc(C(=O)O)ccn2)C(c2ccc(F)cc2Cl)N=C(Nc2nc3ccc(F)cc3o2)N1 (centres undefined),Potency,[1],23.9 µM (active)
COc1ccc(CCNc2nc(SCc3ccccc3F)nc3ccccc23)cc1OC,Potency,[1],0.849 µM (active)
CCN(CC)C(=O)[C@]1(c2ccccc2)C[C@H]1CN,Potency,[1],inactive
same,Potency,[8],inactive
same,Potency,[9],inactive
COC(=O)c1c(SCC(=O)Nc2ccccc2C(F)(F)F)[nH]c2ccc(Cl)cc2c1=O,Potency,[1],1.9 µM (active)
CCOC(C(=O)N(C)CCN(C)CCc1ccccc1)(c1ccccc1)c1ccccc1,Potency,[1],6.01 µM (active)
O=c1[nH]c2ccc(S(=O)(=O)Nc3cc(Cl)ccc3O)cc2o1,Potency,[1],9.52 µM (active)
Cc1cccc(Cc2c(C)nc3c(-c4ccccc4)c(C)[nH]n3c2=O)c1,Potency,[1],inactive
CCC(=O)N1CCc2cc(S(=O)(=O)NC(Cc3ccccc3)C(=O)NCc3cccc(OC)c3)ccc21 (centres undefined),Potency,[1],12 µM (active)
COCCCNC(=O)CCC(=O)NNc1nc2ccccc2c2nc(-c3ccccc3)nn12,Potency,[1],9.52 µM (active)
CCOc1ccc(CCNC(=O)CCCn2nc(C)c3sc4ccccc4c3c2=O)cc1OCC,Potency,[1],2.68 µM (active)
CCCn1c(/C=C/c2ccccc2)nc2ccccc21,Potency,[10],inactive
COc1cc(Cl)c(C)cc1NC(=O)CSc1ncc(S(=O)(=O)c2ccc(C(C)(C)C)cc2)c(=O)[nH]1,Potency,[1],0.425 µM (active)
